We go through eleven compounds from PubChem BioAssay (NCATS).

Experiment [1] is described as follows: qHTS profiling for inhibitors of Plasmodium falciparum (3D7) proliferation (AID 743322).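 Further: infected erythrocytes exposed to compound for 72 h before lysis; 100% = DMSO vehicle wells and 0% = 0.29 µM artemisinin.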 Conditions: P. falciparum 3D7 proliferation; at 28.7 µM (top of the series). Put shortly: (§1)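 Parasite DNA was quantified by SYBR Green I fluorescence (ex 485, em 535 nm) after overnight lysis in saponin/Triton buffer at room temperature. Cultures at 0.3% parasitemia and 2.5% hematocrit were first exposed to compound for 72 h at 37 C; signals were normalised to artemisinin (0.29 uM) and vehicle wells.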
Background: Quantitative high-throughput screening tests each substance at several concentrations.

The nature of experiment [2]: qHTS profiling for inhibitors of Plasmodium falciparum (HB3) proliferation (AID 743324; active means well fitted curve in the direction sought with a large enough effect; an effect the other way counts as inactive or inconclusive;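 further: 100% = DMSO vehicle wells and 0% = artemisinin-treated control wells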). To be noted: Plasmodium falciparum HB3 blood-stage proliferation; at 28.7 µM (top of the series). Put shortly: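 SYBR Green fluorescence (485 ex/535 em) of lysed cultures, incubated overnight at room temperature in the dark, quantifies parasite DNA. Infected erythrocytes at 0.3% parasitemia and 2.5% hematocrit were exposed 72 h; values normalized to DMSO and 0.29 uM artemisinin controls.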

The nature of experiment [3]: qHTS profiling of the MIPE4 collection as inhibitors of Plasmodium falciparum (3D7) proliferation (AID 743344).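 Further: scaled between DMSO vehicle wells and 0.29 µM artemisinin as full inhibition.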 Conditions: P. falciparum 3D7 in erythrocytes, SYBR Green DNA fluorescence, 72 h; at 28.5 µM (top of the series) unless noted. Put shortly: as §1
The nature of experiment [4]: qHTS profiling of the MIPE4 collection as inhibitors of Plasmodium falciparum (DD2) proliferation (AID 743345). Conditions: P. falciparum Dd2 in erythrocytes, SYBR Green DNA, 72 h; at 28.5 µM (top of the series) unless noted. Put shortly:
as §1

Experiment [5] can be described thus: qHTS profiling of the MIPE4 collection as inhibitors of Plasmodium falciparum (HB3) proliferation (AID 743347).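 Further: plate controls were DMSO vehicle wells for no effect and artemisinin wells for full effect.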 Conditions: P. falciparum HB3 in erythrocytes, SYBR Green DNA, 72 h; at 28.5 µM (top of the series) unless noted. Put shortly: as §1
Experiment [6] can be described thus: High-throughput drug toxicity screening in the BPDCN cell line Gen2.2 (AID 1224824).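 Further: cells exposed to compounds for 48 h before reading.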 To be noted: Gen2.2 BPDCN cells; at 45.8 µM (top of the series) unless noted. Put shortly: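 Readout is ATP luminescence from Gen2.2 cells after two days of drug exposure in serum-containing medium at 37 °C. Values express percent activity, with vehicle defining full signal and 9.2 uM bortezomib defining zero.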

Experiment [7] is described as follows: High-throughput drug toxicity screening in the BPDCN cell line Cal-1 (AID 1224825). To be noted: Cal-1 BPDCN cell viability, qHTS; at 45.8 µM (top of the series) unless noted. In a few lines:
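CellTiter-Glo luminescence after 48 h compound exposure; percent activity scaled with DMSO as 100% and bortezomib (9.2 uM final) as 0%. Cal-1 cells seeded at 500/well in RPMI, 10% FBS, no phenol red.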

A short description of experiment [8]: qHTS assay for measurement of the activity of small molecule inhibitors on Zika virus induced Caspase-3 activity in human iPSC derived neural progenitor cells (hNPCs) (AID 1224857; active means well fitted curve in the direction sought with a large enough effect; an effect the other way counts as inactive or inconclusive; further: % of control where 0% means no effect; nearly all actives have a fitted effect of over 65% in size). Put shortly: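 Pretreat hNPCs with compound 1 h; infect ZIKV 2 FFU/cell; 6 h 37 C, 5% CO2; Caspase-Glo 3/7, 30 min RT; luminescence; normalize to no-virus and virus-only wells.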

Experiment [9] is described as follows: qHTS Assay for Identifying Gametocytocidal Compounds (AID 743244; active means well fitted curve in the direction sought with a large enough effect; an effect the other way counts as inactive or inconclusive; further: potency means the concentration at half of the fitted maximal effect). Conditions: P. falciparum 3D7 stage III-V gametocytes, alamarBlue, 72 h; max response: stronger effect = lower value. Put shortly:
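Compounds are pinned into medium, gametocytes (stage III–V, 3D7, 20,000 cells/well) added, and plates held 72 h at 37 °C in 5% CO2. AlamarBlue follows for 24 h before fluorescence reading.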

A short description of experiment [10]: qHTS profiling for inhibitors of Plasmodium falciparum (DD2) proliferation (AID 743323). Conditions: lower = more inhibition; at 28.7 µM (top of the series). Put shortly:
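Parasite DNA quantified by SYBR Green fluorescence (ex 485, em 535 nm) after saponin/Triton lysis and overnight dark incubation. Cultures: 0.3% parasitemia, 2.5% hematocrit, 72 h, 37 C; data scaled between DMSO and 0.29 uM artemisinin.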

A short description of experiment [11]: qHTS profiling of the MIPE4 collection as inhibitors of Plasmodium falciparum (DD2) proliferation (Rep 2) (AID 743346). Conditions: P. falciparum Dd2 in erythrocytes, SYBR Green DNA, 72 h; at 28.5 µM (top of the series) unless noted. In a few lines: as §1
Experiment [12] is described as follows: qHTS assay for measurement of the activity of small molecule inhibitors on Zika virus induced Caspase-3 activity in human astrocytoma cells (AID 1224859; active means well fitted curve in the direction sought with a large enough effect; an effect the other way counts as inactive or inconclusive;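 further: plate controls were ZIKV-infected untreated cells for no effect and uninfected cells for full effect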). Put shortly:
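Human SNB-19 astrocytoma cells in RPMI 1640 with 10% FBS receive compound one hour ahead of Zika virus at 2 FFU/cell. After 6 h infection, caspase-3/7 activity is detected by Caspase-Glo luminescence.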

Records with an inconclusive call do not appear. Activity calls are given as the source filed them. Unless noted, how the calls were made is not given here.

As for `c1cc(-c2cnn3cc(-c4ccc(OCCN5CCCCC5)cc4)cnc23)ccn1`, the remaining parasite growth % (stronger effect = lower value) in experiment [1] came to 6.04%. Besides, the remaining proliferation (% of control), lower = more inhibition in experiment [2] was determined as 12%. In addition, the parasite growth, % of DMSO control in [3] came out at 4.66%. Further, in [4], the parasite growth remaining, % of DMSO control (lower = more inhibition) was 6.66%. For the same compound, the growth, % of control in [5] was found to be 4.45%. Further, the cell viability, % of control (lower = more cytotoxic) in [6] turned out to be 2.64%. The viability (% of control) in [7] amounted to 3.8%. Besides, the Potency result in [8] is “inactive”.

For the compound `C[C@@H](Oc1cc(-c2cnn(C3CCNCC3)c2)cnc1N)c1c(Cl)ccc(F)c1Cl`, the Potency in experiment [9] is 7.43 µM (active). Also, the remaining parasite growth % (stronger effect = lower value) in experiment [1] is -1.04%. In [10], the activity, percent of control turned out to be 1.46%. The remaining proliferation (% of control), lower = more inhibition in experiment [2] is -2.16%. The same compound showed a parasite growth, % of DMSO control in [3] of 5.26%. In experiment [4], the parasite growth remaining, % of DMSO control (lower = more inhibition) is 5.84%. Also, the parasite growth, % of control (lower = inhibition) in experiment [11] worked out at 10.7%. In experiment [5], the growth, % of control came out at 2.36%. Further, the cell viability, % of control (lower = more cytotoxic) in experiment [6] came out at 13.2%. The Potency entry in [8] and in experiment [12] was “inactive” throughout.

`Cc1cn(-c2cc(NC(=O)c3ccc(C)c(Nc4nccc(-c5cccnc5)n4)c3)cc(C(F)(F)F)c2)cn1`: in experiment [1], the remaining parasite growth % (stronger effect = lower value) worked out at 3.06%. Moreover, the activity, percent of control in experiment [10] came to 12.7%. Besides, the remaining proliferation (% of control), lower = more inhibition in experiment [2] was determined as 2.94%. The compound also showed a parasite growth, % of DMSO control in experiment [3] of 6.31%. Further, the parasite growth remaining, % of DMSO control (lower = more inhibition) in experiment [4] was found to be 8.07%. Also, in [11], the parasite growth, % of control (lower = inhibition) was 27.3%. In addition, the growth, % of control in experiment [5] amounted to 7.2%. The cell viability, % of control (lower = more cytotoxic) in [6] was determined as 231%. In addition, in experiment [7], the viability (% of control) is 101%. The Potency result in experiment [8] was “inactive”.

In the case of `Fc1cc(-c2cccc3ncc(-c4cnn(C5CCNCC5)c4)nc23)cc(F)c1CN1CCOCC1`, the cell viability, % of control (lower = more cytotoxic) in [6] amounted to 5.16%. In addition, the Potency entry in [8] and in experiment [12] was “inactive” throughout.

On to `O=C(O)C1(Cc2cccc(Nc3nccs3)n2)CCC(Oc2cccc(Cl)c2F)CC1` (stereo not drawn), for which, in experiment [3], the parasite growth, % of DMSO control was found to be 63.9%. Moreover, the parasite growth remaining, % of DMSO control (lower = more inhibition) in [4] was 98.3%. Besides, in [11], the parasite growth, % of control (lower = inhibition) was determined as 59.5%. The growth, % of control in experiment [5] amounted to 92%. In addition, the cell viability, % of control (lower = more cytotoxic) in experiment [6] worked out at 88.8%. Also, the viability (% of control) in [7] stood at 33.8%. The Potency result in experiment [8] is “inactive”.

Regarding `COC(=O)[C@]12CCC(C)(C)C[C@@H]1[C@@H]1C(=O)C=C3[C@@]4(C)C=C(C#N)C(=O)C(C)(C)[C@@H]4CC[C@@]3(C)[C@]1(C)CC2`, the remaining parasite growth % (stronger effect = lower value) in experiment [1] is 0.25%. For the same compound, in experiment [10], the activity, percent of control worked out at 0.779%. For the same compound, the remaining proliferation (% of control), lower = more inhibition in [2] turned out to be 2.29%. The same compound gave a parasite growth, % of DMSO control in experiment [3] of 13.9%. The parasite growth remaining, % of DMSO control (lower = more inhibition) in [4] worked out at 7.23%. For the same compound, the parasite growth, % of control (lower = inhibition) in [11] came out at 25.5%. The same compound showed a growth, % of control in experiment [5] of 11.3%. Further, in experiment [6], the cell viability, % of control (lower = more cytotoxic) is 3.73%. Further, the viability (% of control) in experiment [7] came out at 2.87%. In addition, the Potency result in experiment [8] is “inactive”.

As for `Cc1ccc(CN2CCNCC2)cc1NC(=O)CNc1ccc(F)c(F)c1`, the parasite growth, % of DMSO control in experiment [3] is 55.3%. Moreover, the parasite growth remaining, % of DMSO control (lower = more inhibition) in experiment [4] stood at 103%. Besides, the parasite growth, % of control (lower = inhibition) in experiment [11] is 63%. The compound also yielded a growth, % of control in experiment [5] of 60.8%. In experiment [6], the cell viability, % of control (lower = more cytotoxic) stood at 124%. The viability (% of control) in experiment [7] is 103%. In addition, the Potency entry in experiment [8] was “inactive”.

Compound `CC(C)c1cnn2c(NCc3ccccc3)cc(N[C@@H](CO)[C@H](O)CO)nc12` had a parasite growth, % of DMSO control in experiment [3] of 21.9%. The parasite growth remaining, % of DMSO control (lower = more inhibition) in [4] is 61.8%. The same compound yielded a parasite growth, % of control (lower = inhibition) in [11] of 21.4%. This compound displayed a growth, % of control in [5] of 14.5%. The cell viability, % of control (lower = more cytotoxic) in [6] came to 3.01%. Besides, the viability (% of control) in experiment [7] came out at 0.824%. Moreover, the Potency entry in experiment [8] was “inactive”.

Regarding `CN1CCN(c2ccc3nc(-c4c(N)c5c(F)cccc5[nH]c4=O)[nH]c3c2)CC1`, the remaining parasite growth % (stronger effect = lower value) in [1] is -2.13%. The remaining proliferation (% of control), lower = more inhibition in experiment [2] is -3.26%. For the same compound, the parasite growth, % of DMSO control in experiment [3] is 3.66%. Further, the parasite growth remaining, % of DMSO control (lower = more inhibition) in experiment [4] worked out at 6.04%. In [5], this compound registered a growth, % of control of 2.91%. Moreover, the cell viability, % of control (lower = more cytotoxic) in experiment [6] came out at 9.8%. Further, in [7], the viability (% of control) came out at 3.34%. Further, the Potency entry in [8] was “inactive”.

In the case of `C=C1C(=CC=C2CCC[C@]3(C)[C@@H]([C@H](C)C=C[C@H](C)C(C)C)CC[C@@H]23)C[C@@H](O)C[C@@H]1O`, the remaining parasite growth % (stronger effect = lower value) in [1] turned out to be 88.6%. Moreover, the activity, percent of control in experiment [10] was found to be 102%. Besides, the remaining proliferation (% of control), lower = more inhibition in [2] is 92.2%. This compound also showed a parasite growth, % of DMSO control in experiment [3] of 6.24%. For the same compound, the parasite growth remaining, % of DMSO control (lower = more inhibition) in [4] amounted to 7.23%. In [11], this compound registered a parasite growth, % of control (lower = inhibition) of 7.88%. For the same compound, the growth, % of control in experiment [5] worked out at 9.22%. Besides, the cell viability, % of control (lower = more cytotoxic) in [6] is 104%. Further, the viability (% of control) in experiment [7] came to 5.8%. Besides, the Potency result in experiment [8] was “inactive”.

In experiment [3], `Nc1ccc(S(=O)(=O)Nc2ncccn2)cc1` displayed a parasite growth, % of DMSO control of 92.1%. Further, the parasite growth remaining, % of DMSO control (lower = more inhibition) in experiment [4] was 105%. In addition, in experiment [11], the parasite growth, % of control (lower = inhibition) came out at 69.1%. The growth, % of control in experiment [5] was 63.8%. The cell viability, % of control (lower = more cytotoxic) in experiment [6] is 115%. Moreover, in experiment [7], the viability (% of control) worked out at 103%. In experiment [8], the Potency result was “inactive”.
